Test results as given in the supplement of paper PMC11732987, “Enantioselective OTUD7B fragment discovery through chemoproteomics screening and high-throughput optimisation” (Communications Chemistry, 2025).

How the values were obtained:
Assay in all cases: log2 ratio of Biotin-Ahx-Ub-VS probe labelling (fragment/DMSO); higher = less target engagement (more negative = stronger competition), active = hit call of the paper (q ≤ 0.05, log2 ratio ≤ -1)
Details in all cases: compound concentration: 200 uM; treatment time: 3 h
OTUD6B = molecular target: T1, OTUD6B (UniProt Q8N6M0)
T1 sequence (whole entry): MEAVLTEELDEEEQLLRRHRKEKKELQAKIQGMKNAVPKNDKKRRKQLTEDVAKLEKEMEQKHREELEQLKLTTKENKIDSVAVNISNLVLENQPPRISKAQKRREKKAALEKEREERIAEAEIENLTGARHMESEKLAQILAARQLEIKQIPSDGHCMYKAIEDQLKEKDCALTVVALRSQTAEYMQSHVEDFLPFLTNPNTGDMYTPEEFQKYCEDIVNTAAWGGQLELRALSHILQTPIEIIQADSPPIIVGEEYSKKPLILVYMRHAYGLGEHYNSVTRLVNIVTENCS
Outline: (§1)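 Average log2 ratios of fragment over vehicle were obtained by unpaired t-test from global-median-normalised Spectronaut label-free quantities. Proteins with ≥2 unique peptides were included. HEK293T lysate (495 µg per sample) was treated in triplicate with fragment at 200 µM or vehicle for 3 h, then with Biotin-Ahx-Ub-VS at 0.5 µM final for 1 h, and labelled DUBs were NeutrAvidin-enriched and run by diaPASEF LC-MS/MS.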

OTUD7B = molecular target: T2, OTUD7B (UniProt Q6GQQ9)
T2 sequence (whole entry): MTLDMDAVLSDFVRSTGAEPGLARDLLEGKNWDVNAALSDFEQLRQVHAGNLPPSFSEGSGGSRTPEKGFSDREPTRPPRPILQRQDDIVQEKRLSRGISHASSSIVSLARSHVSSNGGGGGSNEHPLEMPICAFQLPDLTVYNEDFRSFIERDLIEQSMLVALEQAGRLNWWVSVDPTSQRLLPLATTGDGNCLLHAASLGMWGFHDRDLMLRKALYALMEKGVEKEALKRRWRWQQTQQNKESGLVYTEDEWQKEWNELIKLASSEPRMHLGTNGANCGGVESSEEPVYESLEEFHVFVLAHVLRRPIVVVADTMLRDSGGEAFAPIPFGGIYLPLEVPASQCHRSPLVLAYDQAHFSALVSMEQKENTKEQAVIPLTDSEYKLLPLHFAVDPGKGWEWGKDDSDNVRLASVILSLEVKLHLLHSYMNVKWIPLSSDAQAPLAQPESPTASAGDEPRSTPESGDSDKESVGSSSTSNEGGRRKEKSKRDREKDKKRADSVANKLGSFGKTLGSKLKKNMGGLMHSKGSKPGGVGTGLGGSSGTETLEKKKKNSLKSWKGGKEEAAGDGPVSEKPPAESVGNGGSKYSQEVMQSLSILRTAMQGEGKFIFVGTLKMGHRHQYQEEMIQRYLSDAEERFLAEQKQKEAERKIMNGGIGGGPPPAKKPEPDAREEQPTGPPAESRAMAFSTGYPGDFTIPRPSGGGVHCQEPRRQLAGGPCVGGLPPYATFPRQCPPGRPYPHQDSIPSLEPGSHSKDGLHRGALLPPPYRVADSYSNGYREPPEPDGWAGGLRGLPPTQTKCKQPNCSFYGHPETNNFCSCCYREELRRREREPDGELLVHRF
Outline: as §1

PRPF8 = PRPF8 (UniProt Q6P2Q9)
Outline: as §1

PSMD7 = molecular target: T3, PSMD7 (UniProt P51665)
T3 sequence (whole entry): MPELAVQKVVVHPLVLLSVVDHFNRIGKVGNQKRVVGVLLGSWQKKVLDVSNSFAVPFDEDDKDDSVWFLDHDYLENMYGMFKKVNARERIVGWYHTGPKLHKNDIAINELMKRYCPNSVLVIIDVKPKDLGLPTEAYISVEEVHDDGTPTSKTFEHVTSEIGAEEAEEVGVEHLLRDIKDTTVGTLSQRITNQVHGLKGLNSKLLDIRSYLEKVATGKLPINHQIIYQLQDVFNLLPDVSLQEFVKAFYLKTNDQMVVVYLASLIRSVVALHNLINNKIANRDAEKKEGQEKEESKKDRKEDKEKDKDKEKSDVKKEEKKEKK
Outline: as §1

UCHL1 = UCHL1 (UniProt P09936)
Outline: as §1

UCHL3 = molecular target: T4, UCHL3 (UniProt P15374)
T4 sequence (whole entry): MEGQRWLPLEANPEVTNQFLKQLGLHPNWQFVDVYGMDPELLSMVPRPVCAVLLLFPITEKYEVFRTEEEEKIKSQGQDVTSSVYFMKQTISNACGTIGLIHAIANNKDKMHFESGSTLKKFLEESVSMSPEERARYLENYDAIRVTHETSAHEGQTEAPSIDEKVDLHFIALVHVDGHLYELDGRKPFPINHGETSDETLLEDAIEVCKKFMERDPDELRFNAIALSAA
Outline: as §1

UCHL5 = molecular target: T5, UCHL5 (UniProt Q9Y5K5)
T5 sequence (whole entry): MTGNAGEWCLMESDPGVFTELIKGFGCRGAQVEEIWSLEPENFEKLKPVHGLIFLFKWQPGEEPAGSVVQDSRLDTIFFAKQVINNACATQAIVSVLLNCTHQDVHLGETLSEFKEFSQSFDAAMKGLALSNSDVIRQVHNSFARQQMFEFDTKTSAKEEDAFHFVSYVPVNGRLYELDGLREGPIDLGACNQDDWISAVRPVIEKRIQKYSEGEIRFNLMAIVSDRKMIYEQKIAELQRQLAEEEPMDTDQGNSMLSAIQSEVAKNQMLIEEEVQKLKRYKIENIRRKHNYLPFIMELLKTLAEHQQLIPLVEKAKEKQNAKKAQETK
Outline: as §1

USP10 = USP10 (UniProt Q14694)
Outline: as §1

USP15 = molecular target: T6, USP15 (UniProt Q9Y4E8)
T6 sequence (whole entry): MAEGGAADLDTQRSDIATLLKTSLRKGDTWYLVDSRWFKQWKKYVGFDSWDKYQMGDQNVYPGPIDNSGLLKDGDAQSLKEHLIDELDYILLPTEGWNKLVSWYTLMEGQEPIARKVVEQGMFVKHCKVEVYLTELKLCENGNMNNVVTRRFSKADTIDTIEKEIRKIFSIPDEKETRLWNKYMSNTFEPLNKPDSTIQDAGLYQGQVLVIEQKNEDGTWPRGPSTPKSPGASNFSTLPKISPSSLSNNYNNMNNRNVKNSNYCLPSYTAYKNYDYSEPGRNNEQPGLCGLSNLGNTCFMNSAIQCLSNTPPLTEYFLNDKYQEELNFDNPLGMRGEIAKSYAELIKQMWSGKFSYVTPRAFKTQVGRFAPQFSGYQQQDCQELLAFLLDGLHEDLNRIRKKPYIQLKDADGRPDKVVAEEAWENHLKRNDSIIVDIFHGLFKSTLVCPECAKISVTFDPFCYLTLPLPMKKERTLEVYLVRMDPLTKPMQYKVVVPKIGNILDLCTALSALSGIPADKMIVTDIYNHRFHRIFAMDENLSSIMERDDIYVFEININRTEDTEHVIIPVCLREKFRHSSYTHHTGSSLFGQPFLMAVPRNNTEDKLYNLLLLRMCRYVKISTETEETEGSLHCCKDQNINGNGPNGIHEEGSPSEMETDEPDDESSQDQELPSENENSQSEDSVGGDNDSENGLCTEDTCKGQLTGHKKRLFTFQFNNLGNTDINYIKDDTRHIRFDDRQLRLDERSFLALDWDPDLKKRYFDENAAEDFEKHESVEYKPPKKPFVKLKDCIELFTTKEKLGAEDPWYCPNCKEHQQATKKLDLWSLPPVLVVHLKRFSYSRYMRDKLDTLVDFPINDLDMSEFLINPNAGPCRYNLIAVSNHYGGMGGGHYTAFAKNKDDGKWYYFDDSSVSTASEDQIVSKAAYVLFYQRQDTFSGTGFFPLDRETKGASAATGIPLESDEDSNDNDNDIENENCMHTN
Outline: as §1

USP16 = USP16 (UniProt Q9Y5T5)
Outline: as §1

Measured: log2 ratio of Biotin-Ahx-Ub-VS probe labelling

Chain of USP16 (Q9Y5T5 whole entry, looked up): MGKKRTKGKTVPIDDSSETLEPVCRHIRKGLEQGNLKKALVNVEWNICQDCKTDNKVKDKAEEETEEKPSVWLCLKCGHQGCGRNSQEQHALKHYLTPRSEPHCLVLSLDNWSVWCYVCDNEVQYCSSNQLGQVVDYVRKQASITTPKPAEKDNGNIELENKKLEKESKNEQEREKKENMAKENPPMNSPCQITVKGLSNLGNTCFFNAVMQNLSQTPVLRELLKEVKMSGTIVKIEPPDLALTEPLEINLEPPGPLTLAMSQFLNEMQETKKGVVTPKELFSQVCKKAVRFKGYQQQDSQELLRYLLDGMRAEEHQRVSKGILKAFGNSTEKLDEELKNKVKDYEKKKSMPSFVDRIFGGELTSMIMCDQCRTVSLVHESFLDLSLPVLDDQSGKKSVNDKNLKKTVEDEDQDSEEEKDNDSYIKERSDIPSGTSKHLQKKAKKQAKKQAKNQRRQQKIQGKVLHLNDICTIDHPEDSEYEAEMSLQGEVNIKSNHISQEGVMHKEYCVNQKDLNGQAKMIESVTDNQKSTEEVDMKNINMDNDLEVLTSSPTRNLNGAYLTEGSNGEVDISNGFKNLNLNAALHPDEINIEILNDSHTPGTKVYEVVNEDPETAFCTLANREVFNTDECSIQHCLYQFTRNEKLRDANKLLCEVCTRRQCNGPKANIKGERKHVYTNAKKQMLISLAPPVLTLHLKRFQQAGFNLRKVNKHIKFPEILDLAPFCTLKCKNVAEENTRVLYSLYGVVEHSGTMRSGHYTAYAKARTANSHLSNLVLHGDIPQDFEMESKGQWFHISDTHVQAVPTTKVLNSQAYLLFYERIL
Chain of USP10 (Q14694 whole entry): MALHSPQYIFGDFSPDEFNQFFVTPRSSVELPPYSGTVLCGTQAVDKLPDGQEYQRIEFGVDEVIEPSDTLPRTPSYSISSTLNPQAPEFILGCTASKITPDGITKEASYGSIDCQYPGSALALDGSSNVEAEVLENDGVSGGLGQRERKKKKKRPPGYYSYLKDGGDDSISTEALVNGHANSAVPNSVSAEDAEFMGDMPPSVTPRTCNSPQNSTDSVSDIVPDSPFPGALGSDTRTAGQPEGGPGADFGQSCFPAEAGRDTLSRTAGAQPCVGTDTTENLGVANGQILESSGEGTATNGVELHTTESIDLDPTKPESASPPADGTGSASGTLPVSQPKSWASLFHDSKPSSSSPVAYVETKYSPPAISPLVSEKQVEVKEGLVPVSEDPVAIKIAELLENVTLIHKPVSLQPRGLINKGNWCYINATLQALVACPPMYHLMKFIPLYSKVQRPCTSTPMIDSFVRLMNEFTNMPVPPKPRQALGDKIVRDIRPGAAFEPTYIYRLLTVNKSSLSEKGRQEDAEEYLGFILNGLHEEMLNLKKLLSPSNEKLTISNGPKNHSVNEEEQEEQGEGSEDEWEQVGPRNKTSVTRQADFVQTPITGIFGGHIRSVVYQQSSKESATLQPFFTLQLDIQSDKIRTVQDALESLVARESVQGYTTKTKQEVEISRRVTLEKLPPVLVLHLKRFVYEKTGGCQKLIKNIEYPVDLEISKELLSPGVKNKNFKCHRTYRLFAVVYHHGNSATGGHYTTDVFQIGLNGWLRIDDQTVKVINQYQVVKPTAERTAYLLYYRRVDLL
Chain of UCHL1 (P09936 whole entry, looked up): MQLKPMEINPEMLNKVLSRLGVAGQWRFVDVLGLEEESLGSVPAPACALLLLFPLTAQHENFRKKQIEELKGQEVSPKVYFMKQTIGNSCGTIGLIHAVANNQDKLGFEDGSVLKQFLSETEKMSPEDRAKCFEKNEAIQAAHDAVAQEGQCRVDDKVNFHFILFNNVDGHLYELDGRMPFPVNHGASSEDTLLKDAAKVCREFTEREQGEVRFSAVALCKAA

O=C(CCl)NC1CCN(C(=O)C2CCCCC2)CC1
inactive: OTUD6B 0.191 | OTUD7B -0.643 | PRPF8 0.0534 | PSMD7 -0.106 | UCHL1 -0.513 | UCHL3 0.338 | UCHL5 0.125 | USP10 -0.0591 | USP15 -0.0587 | USP16 -0.0778
